Data on 36 compounds can be found in PubChem BioAssay AID1347414 (National Center for Advancing Translational Sciences (NCATS), 2020).

Each structure is given as a SMILES string. Inconclusive results are not listed. A number with no mark means an inactive call. Active and inactive are the calls of the source. Calls follow the shape of the dose curve; as a rule, active = well fitted inhibition curve with a large enough effect; inconclusive = small, poorly fitted or top-dose-only effect; inactive = no such curve, though single readings can be large or run the other way.
% is scaled to controls: 0 for no effect and ±100 for the full control effect; potency is read from the fitted curve at half-maximal effect.

The test can be described thus: qHTS to identify inhibitors of the type 1 interferon - major histocompatibility complex class I in skeletal muscle: Secondary screen by immunofluorescence. Also: nearly all actives have a fitted effect of over 70% in size.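 As to activity change, negative = inhibition: digitonin at 100 µM served as the cytotoxic control.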 The following applies: C25cl48 myoblasts, IFN-b induced HLA-ABC immunofluorescence, 24 h; series mostly up to 49.8 µM; activity change, negative = inhibition: at the top concentration. The method, boiled down:
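Immortalized human myoblasts C25cl48 were stimulated with 4.0 ng/ml IFN-beta and exposed to an 11-point 1:3 compound titration, top 50 uM, for 24 h at 37 C. They were then fixed and immunostained for HLA-ABC, and quantified by laser scanning cytometry.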
For orientation: In qHTS, concentration-response curves come from the screen itself.
Consider `CC[C@H]1CN2CCc3cc(OC)c(OC)cc3[C@@H]2C[C@@H]1C[C@H]1NCCc2cc(OC)c(OC)cc21`, for which the Potency is 129 nM (active). On the same count and under the same terms, the figure for `Cc1cc(Nc2nc(N[C@@H](C)c3ncc(F)cn3)ncc2Cl)n[nH]1` is 647 nM (active). Turning to `CCCCC(=O)OCC(=O)[C@H]1[C@H](C)C[C@H]2[C@@H]3C[C@H](F)C4=CC(=O)C=C[C@]4(C)[C@@]3(F)[C@@H](O)C[C@@]21C`, the “activity change, negative = inhibition” value was -15.5%. For `CC[C@@]1(O)C(=O)OCc2c1cc1n(c2=O)Cc2cc3cc(O)ccc3nc2-1`, the Potency is 1620 nM (active). The same measure, in the same setting: under `Cc1ccc(-c2ncn(-c3ccc(Nc4nccc(-c5cccc(N6CCOCC6)c5)n4)cc3)n2)cn1` stands 1820 nM (active). Still for that read-out and setting: under `Cc1cnc(Nc2ccc(N3CCN(C)CC3)cc2)nc1Nc1cccc(S(=O)(=O)NC(C)(C)C)c1` stands 3640 nM (active); under `COc1cccc2c1C(=O)c1c(O)c3c(c(O)c1C2=O)C[C@@](O)(C(=O)CO)C[C@@H]3O[C@H]1C[C@H](N)[C@H](OC2CCCCO2)[C@H](C)O1` (stereo partly specified), 5140 nM (active). Same read-out and setting: the figure for `C=C1C(=O)O[C@@H]2[C@H]3O[C@]3(C)CC/C=C(\C)CC[C@@H]12` is 7260 nM (active); for `COc1ccc(-c2nc(N3CCOCC3)c3sc(CN(C)c4ncc(C(=O)NO)cn4)cc3n2)cn1` it is 5.8 nM (active); for `CN1CC[C@H](c2c(O)cc(O)c3c(=O)cc(-c4ccccc4Cl)oc23)[C@H](O)C1` it is 102 nM (active). For `Cc1oncc1C(=O)Nc1ccc(C(F)(F)F)cc1`, the “activity change, negative = inhibition” value is 10.8%. Turning to `C=C1C(=O)O[C@@H]2[C@H]3O[C@]3(C)CCC=C(C)CC[C@@H]12`, the Potency is 2890 nM (active). `CC(C)c1c(-c2ccccc2)nc2c(C#N)c[nH]n2c1=O`: the “activity change, negative = inhibition” value was -25.8%. On to `Cn1cc(CNCC2CCN(c3ncc(C(=O)NO)cn3)CC2)c2ccccc21`, for which the Potency was 9.1 nM (active). The same measure, in the same setting: the figure for `CC(C)(C)c1ccc(S(=O)(=O)/C=C/C#N)cc1` is 2290 nM (active). `Cc1[nH]c2ccccc2c1CCNCc1ccc(/C=C/C(=O)NO)cc1`: the Potency was 22.9 nM (active). The same measure, in the same setting: under `C=C1C(=O)O[C@H]2C[C@H](C)C(/C=C/C(C)=O)=CC[C@H]12` stands 5760 nM (active); under `O=C(Nc1nc2cccc(-c3ccc(CN4CCS(=O)(=O)CC4)cc3)n2n1)C1CC1`, 1820 nM (active). Same read-out and setting: the figure for `CC(=O)[C@]1(O)Cc2c(O)c3c(c(O)c2[C@@H](O[C@H]2C[C@H](N)[C@H](O)[C@H](C)O2)C1)C(=O)c1ccccc1C3=O` is 230 nM (active); for `Cc1ccc(C(N)=O)cc1Nc1nccc(-c2cn(C(C)C)c3cnccc23)n1` it is 3330 nM (active); for `CCS(=O)(=O)N1CCN(c2ccc(Nc3ncc(C(N)=O)c(NC4CC4)n3)cc2)CC1` it is 1290 nM (active). The same measure, in the same setting: the figure for `C1=C/COCc2cc(ccc2OCCN2CCCC2)Nc2nccc(n2)-c2cccc(c2)COC/1` is 1290 nM (active); for `C[C@@]12O[C@@H](C[C@]1(O)CO)n1c3ccccc3c3c4c(c5c6ccccc6n2c5c31)CNC4=O` it is 647 nM (active). `CNC(=O)c1cc(Oc2ccc(NC(=O)Nc3cc(C(C)(C)C)nn3-c3ccc4ncccc4c3)c(F)c2)ccn1`: the Potency was 1820 nM (active). On to `COc1cc2c(cc1-c1c(C)noc1C)ncc1[nH]c(=O)n([C@H](C)c3ccccn3)c12`, for which the Potency was 4080 nM (active). On to `O=c1[nH]c2cc(Cl)ccc2c(O)c1-c1ccc(Oc2ccccc2)cc1`, for which the “activity change, negative = inhibition” value was -1.08%. On to `CO[C@H]1/C=C\C=C(\C)C(=O)NC2=CC(=O)C(NCCN(C)C)=C(C[C@@H](C)C[C@H](OC)[C@H](O)[C@@H](C)/C=C(/C)[C@@H]1OC(N)=O)C2=O`, for which the “activity change, negative = inhibition” value is -125%. On to `CC(C)(C)c1cnc(CSc2cnc(NC(=O)C3CCNCC3)s2)o1`, for which the Potency is 289 nM (active). For `O=C1CN2Cc3c(ccc(Cl)c3Cl)N=C2N1`, the “activity change, negative = inhibition” value was 7.02%. Consider `Cc1ncc(-c2ccnc(Nc3ccc(S(C)(=O)=O)cc3)n2)n1C(C)C`, for which the Potency is 914 nM (active). Turning to `COC(=O)Nc1nc2ccc(C(=O)c3ccc(F)cc3)cc2[nH]1`, the “activity change, negative = inhibition” value was 8.22%. Consider `COc1nnc2ccc(N3CCC(c4ccc(OCCN5CCN(C)C(=O)[C@H]5C)cc4)CC3)nn12`, for which the Potency is 14.5 nM (active).

For `O=C1NC(=O)[C@@H](c2c[nH]c3ccccc23)[C@H]1c1cn2c3c(cccc13)CCC2`, the “activity change, negative = inhibition” value was 17.3%.

For the compound `C=CC(=O)N1CC/C(=C\c2ccc(F)c([N+](=O)[O-])c2)C(=O)/C(=C/c2ccc(F)c([N+](=O)[O-])c2)C1`, the Potency was 182 nM (active). In the case of `CCCOc1ccc2nc(NC(=O)OC)[nH]c2c1`, the “activity change, negative = inhibition” value is 1.06%.

For `CN(Cc1ccc(/C=C/C(=O)NO)cc1)CC12CC3CC(CC(C3)C1)C2`, the Potency was 72.6 nM (active).
